Drawing on ChEMBL document CHEMBL3988442, “University of Dundee, Small-Polar-MMV Screening Library” (2021), this text covers Percent Effect for eleven molecules.

Structures are written as SMILES. For some of these results: Entries with a potency or affinity are not part of this list.

What all share (set-up): scale not given: direction of the effect not stated beside the values
For assay [1], the target named is Protein translocase subunit SecA (Escherichia coli (strain K12)) (UniProt P10408). Put plainly: Assay to Identify E. coli SecA ATPase Inhibitors. It is filed as functional. Conditions: 30 µM.
Protein translocase subunit SecA (Escherichia coli (strain K12)), sequence (P10408 whole entry): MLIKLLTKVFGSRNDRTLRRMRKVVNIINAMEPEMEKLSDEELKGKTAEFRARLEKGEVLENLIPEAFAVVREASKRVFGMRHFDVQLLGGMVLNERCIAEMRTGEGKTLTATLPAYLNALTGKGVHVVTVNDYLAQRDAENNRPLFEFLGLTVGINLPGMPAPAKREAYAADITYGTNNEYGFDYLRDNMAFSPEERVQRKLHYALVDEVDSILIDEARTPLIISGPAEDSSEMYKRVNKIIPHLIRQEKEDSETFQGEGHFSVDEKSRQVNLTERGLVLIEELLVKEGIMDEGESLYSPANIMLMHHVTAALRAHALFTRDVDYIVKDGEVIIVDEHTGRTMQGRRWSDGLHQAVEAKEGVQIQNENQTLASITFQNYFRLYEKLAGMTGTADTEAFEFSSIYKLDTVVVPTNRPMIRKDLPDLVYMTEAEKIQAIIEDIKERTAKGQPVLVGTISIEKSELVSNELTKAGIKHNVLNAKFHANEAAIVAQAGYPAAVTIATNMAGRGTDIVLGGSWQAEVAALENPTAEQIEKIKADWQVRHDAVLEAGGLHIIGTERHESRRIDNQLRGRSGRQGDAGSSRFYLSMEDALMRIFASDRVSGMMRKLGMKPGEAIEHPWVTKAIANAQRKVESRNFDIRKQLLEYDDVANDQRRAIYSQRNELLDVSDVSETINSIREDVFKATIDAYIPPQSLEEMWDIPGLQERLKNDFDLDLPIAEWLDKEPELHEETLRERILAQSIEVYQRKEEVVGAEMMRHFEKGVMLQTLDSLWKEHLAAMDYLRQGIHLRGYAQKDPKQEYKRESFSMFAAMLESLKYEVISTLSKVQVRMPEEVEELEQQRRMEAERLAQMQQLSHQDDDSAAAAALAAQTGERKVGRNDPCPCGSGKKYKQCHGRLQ
The target in assay [2] is T1, Ubiquitin-activating enzyme e1, putative (Leishmania donovani (strain BPK282A1)) (UniProt E9BSI1).
T1 sequence (whole entry): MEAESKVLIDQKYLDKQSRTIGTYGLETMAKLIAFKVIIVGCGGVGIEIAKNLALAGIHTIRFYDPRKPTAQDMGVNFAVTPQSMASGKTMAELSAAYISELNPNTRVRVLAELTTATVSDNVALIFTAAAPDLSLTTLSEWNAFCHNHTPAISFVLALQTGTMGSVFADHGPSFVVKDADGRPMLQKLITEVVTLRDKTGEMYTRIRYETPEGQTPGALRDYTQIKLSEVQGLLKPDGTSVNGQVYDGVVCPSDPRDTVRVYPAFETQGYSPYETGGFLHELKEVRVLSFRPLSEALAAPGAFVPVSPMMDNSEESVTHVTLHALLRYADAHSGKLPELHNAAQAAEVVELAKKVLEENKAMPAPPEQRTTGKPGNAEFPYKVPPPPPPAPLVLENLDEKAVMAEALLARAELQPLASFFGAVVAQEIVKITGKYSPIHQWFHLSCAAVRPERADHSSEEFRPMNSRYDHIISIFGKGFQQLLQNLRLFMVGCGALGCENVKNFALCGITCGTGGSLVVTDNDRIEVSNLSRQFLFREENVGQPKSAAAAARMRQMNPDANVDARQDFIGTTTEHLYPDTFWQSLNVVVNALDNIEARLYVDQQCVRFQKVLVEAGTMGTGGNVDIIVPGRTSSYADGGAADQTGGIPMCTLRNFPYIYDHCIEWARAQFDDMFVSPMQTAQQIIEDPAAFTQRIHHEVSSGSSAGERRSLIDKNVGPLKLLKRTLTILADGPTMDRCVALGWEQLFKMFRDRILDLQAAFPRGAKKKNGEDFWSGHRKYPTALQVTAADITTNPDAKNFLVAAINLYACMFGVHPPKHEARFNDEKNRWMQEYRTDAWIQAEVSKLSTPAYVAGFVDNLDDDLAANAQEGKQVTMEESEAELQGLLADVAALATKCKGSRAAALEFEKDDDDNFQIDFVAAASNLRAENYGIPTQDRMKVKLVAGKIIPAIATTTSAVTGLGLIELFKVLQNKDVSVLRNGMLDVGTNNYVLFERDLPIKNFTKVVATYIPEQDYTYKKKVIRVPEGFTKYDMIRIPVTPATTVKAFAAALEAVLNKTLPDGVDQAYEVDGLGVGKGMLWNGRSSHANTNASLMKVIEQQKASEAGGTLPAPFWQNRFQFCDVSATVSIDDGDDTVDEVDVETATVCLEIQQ
Put plainly: Leishmania donovani Ubiquitin Activating Enzyme (LdE1). It is filed as functional. Conditions: 30 µM.

The target of assay [3] is AMP-activated protein kinase, AMPK (Homo sapiens) (UniProt P54646+O43741+P54619+Q9UGJ0+Q9Y478+Q13131+Q9UGI9). Briefly: AMP-dependent Kinase enzyme assay. An in vitro enzyme assay that detects ADP turnover that is directly proportional to AMPK activity. This uses naive AMPK that is activated during the assay with MK-8722. It is filed as functional. To be noted: 30 µM.
The target of assay [4] is Sialic acid-binding Ig-like lectin 9 (Homo sapiens) (UniProt Q9Y336). Put plainly: Hs-Siglec9 ALPHAscreen SOP 20170721. To be noted: 10 µM. (In general: Alpha assays give light when donor and acceptor beads are brought close together.)
Sialic acid-binding Ig-like lectin 9 (Homo sapiens), sequence (Q9Y336 whole entry): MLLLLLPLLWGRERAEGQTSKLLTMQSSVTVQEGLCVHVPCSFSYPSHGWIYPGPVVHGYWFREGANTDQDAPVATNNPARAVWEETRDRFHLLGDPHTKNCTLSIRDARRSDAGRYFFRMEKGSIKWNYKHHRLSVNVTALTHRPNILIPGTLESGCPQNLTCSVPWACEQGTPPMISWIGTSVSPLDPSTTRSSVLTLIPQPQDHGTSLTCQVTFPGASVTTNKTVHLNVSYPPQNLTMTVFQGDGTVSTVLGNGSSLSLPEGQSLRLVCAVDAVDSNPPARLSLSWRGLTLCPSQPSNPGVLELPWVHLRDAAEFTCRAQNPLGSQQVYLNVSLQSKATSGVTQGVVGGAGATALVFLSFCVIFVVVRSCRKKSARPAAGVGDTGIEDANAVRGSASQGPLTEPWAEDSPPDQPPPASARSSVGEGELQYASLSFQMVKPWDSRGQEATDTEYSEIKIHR
The test system of the next assay is Trypanosoma cruzi. Put plainly: Trypanosoma cruzi phosphomannomutase and mannose-1-phosphate guanylyltransferase assay. Conditions: 10 µM. Type of assay: functional.
The target of assay [5] is T2, Arginase-2, mitochondrial (Homo sapiens) (UniProt P78540).
T2 sequence (whole entry): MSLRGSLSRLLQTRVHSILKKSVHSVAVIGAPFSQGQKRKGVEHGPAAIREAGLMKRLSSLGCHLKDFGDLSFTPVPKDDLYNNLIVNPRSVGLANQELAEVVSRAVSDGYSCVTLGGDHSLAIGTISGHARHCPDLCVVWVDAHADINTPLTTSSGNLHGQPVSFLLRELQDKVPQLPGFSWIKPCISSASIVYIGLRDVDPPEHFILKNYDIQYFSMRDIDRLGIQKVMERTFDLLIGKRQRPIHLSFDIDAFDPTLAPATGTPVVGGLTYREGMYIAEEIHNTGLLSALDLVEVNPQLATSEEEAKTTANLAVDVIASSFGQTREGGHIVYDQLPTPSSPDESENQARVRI
Briefly: in vitro enzyme assay to detect the production of urea directly proportional to the activity of Arginase II. Note: in the data most compounds retested in dose-response had high values. Type of assay: functional. To be noted: 33.3 µM.

In assay [6] the target is T3, Proteasome subunit beta (Trypanosoma cruzi) (UniProt O96673).
T3 sequence (whole entry): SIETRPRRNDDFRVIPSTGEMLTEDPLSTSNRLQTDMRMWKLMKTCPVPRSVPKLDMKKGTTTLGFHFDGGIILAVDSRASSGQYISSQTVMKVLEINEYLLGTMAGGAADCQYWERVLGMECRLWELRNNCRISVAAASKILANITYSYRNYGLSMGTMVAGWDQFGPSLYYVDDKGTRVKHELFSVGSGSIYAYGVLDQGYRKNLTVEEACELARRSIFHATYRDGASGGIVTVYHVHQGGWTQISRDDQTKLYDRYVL
Briefly: Trypanosoma cruzi proteasome chymotrypsin-like activity (TcProtChymo) assay. Note: in the data most compounds retested in dose-response had high values. Type of assay: functional. Conditions: 9.37 µM.

The species named for another assay is Homo sapiens. Briefly: To identify inhibition of the IFN signalling (Jak-Stat) pathway via expression of an eGFP reporter gene under the control of an IFN-stimulated response element (ISRE) containing MxA promoter. Type of assay: functional. Conditions: 30 µM.
Assay [7] concerns the target T4, Tyrosyl-tRNA synthetase, putative (Trypanosoma cruzi (strain CL Brener)) (UniProt Q4DSP6).
T4 sequence (whole entry): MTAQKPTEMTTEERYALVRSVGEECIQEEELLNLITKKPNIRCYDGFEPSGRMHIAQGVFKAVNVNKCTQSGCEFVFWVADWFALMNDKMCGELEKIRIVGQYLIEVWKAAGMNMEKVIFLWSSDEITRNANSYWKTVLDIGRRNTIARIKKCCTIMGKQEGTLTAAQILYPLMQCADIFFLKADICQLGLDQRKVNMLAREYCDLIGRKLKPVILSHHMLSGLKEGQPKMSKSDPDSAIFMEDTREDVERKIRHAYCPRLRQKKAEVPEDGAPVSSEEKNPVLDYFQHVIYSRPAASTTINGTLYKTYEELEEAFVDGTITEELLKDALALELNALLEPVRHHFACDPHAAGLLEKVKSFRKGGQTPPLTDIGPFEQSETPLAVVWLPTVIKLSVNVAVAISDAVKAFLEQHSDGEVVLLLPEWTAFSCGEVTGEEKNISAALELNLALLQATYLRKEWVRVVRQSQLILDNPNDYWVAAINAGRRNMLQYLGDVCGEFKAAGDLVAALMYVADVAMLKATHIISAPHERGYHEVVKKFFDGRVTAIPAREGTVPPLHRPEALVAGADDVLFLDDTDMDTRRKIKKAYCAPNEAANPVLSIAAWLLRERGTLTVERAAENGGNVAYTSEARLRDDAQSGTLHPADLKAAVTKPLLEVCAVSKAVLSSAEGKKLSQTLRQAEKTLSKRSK
Briefly: Trypanosoma cruzi tyrosyl tRNA synthetase (TcYRS) _High Tyrosine SOP. Note: in the data most compounds retested in dose-response had high values. It is filed as functional. Conditions: 30 µM.

For assay [8], the target named is T4, Tyrosyl-tRNA synthetase, putative (Trypanosoma cruzi (strain CL Brener)). Put plainly: Trypanosoma cruzi tyrosyl tRNA synthetase (TcYRS) SOP. Type of assay: functional. To be noted: 30 µM.
Assay [9] has as its target Chromo domain-containing protein 1 (Saccharomyces cerevisiae (strain ATCC 204508 / S288c) (Baker's yeast)) (UniProt P32657). Briefly: ScCHD-1 Enzyme Inhibition Assay. Note: in the data most compounds retested in dose-response had high values. It is filed as functional. Conditions: 30 µM.

Chromo domain-containing protein 1 (Saccharomyces cerevisiae (strain ATCC 204508 / S288c) (Baker's yeast)), sequence (P32657 whole entry, the tested form may be a part): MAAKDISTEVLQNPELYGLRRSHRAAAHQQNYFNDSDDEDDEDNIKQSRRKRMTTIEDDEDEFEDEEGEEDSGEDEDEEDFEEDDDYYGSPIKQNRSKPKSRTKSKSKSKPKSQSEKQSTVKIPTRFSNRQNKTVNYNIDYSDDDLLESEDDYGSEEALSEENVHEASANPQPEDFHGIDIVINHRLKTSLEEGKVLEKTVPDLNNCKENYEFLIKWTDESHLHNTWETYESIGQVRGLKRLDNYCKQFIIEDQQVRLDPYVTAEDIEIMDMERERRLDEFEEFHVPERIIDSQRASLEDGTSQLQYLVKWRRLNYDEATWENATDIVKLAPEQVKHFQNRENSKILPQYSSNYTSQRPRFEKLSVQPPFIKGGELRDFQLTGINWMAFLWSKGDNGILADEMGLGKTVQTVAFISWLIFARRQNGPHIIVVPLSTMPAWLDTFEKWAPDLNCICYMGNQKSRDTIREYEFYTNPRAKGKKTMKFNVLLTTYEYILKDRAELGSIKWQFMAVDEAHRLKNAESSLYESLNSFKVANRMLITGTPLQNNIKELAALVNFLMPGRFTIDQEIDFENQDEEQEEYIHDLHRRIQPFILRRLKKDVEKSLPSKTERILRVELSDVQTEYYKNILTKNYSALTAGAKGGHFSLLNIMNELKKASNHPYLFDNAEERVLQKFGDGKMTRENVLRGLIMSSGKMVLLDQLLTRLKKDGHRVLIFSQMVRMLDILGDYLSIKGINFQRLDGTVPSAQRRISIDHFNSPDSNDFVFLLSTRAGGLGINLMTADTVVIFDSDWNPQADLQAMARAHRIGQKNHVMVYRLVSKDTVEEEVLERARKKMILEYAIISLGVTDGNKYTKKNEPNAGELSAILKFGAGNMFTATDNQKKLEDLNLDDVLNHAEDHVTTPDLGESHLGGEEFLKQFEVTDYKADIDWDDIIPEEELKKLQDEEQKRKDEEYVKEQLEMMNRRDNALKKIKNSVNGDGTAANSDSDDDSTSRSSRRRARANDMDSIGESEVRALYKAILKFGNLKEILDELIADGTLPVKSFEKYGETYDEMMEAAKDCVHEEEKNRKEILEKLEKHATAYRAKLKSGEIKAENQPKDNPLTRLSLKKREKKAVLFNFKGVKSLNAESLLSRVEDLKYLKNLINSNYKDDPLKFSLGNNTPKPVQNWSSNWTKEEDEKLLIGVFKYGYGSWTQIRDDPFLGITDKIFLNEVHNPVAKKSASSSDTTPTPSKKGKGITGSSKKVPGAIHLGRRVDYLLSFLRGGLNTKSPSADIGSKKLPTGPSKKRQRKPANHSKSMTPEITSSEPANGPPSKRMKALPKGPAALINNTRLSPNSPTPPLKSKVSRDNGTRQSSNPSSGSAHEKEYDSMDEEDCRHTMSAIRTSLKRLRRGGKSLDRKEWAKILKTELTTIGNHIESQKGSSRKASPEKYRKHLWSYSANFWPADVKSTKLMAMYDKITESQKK

`O=C(c1cccc(Cl)c1)N1CCCn2c(CN3CCCCC3)nnc2C1`: the Percent Effect is -9.25% in [1]; 8% in [2]; -3.61% in [3]; 1.72% in [4]; -6.3% with Trypanosoma cruzi; -2.1% in assay [5]. Moreover, the Percent Effect in [6] is 0.441%; in the assay filed under Homo sapiens it was 10.4%; in assay [7] it was 4.25%; in [8] it was 3.85%; in assay [9], -2.51%.
On to `CCc1noc(CNc2ccc(F)cc2OCC2CC2)n1`, for which the Percent Effect is 0.992% in assay [1]; 18.9% in [2]; -7.79% in assay [3]; 18.2% in assay [4]; -1.54% with Trypanosoma cruzi; 7.14% in assay [5]. In addition, the Percent Effect in assay [6] was 9.83%; in the assay filed under Homo sapiens, 10.8%; in assay [7], 1.59%; in [8], 12.2%; in assay [9], -3.79%.
`CCS(=O)(=O)N1CC[C@]2(C[C@@H](OCC3CC3)CO2)C1`: the Percent Effect in assay [1] was -5.7%; in assay [2], 5.41%; in [3], -4.19%; in assay [4], 27.4%; with Trypanosoma cruzi it was 6.94%; in [5], -1.74%. Further, the Percent Effect is 13.3% in assay [6]; 1.36% in the assay filed under Homo sapiens; 8.6% in [7]; 13.6% in [8]; -6.86% in assay [9].
For the molecule `COCCN(C)CC(=O)N1C[C@H]2CC[C@@H]1CN(C(=O)c1ccncc1)C2`, the Percent Effect is -4.1% in assay [1]; 5.33% in assay [2]; -2.28% in [3]; 3.27% in assay [4]; -5.75% with Trypanosoma cruzi; 1.56% in [5]. In addition, the Percent Effect is 17.1% in [6]; 27.7% in the assay listed under Homo sapiens; 6.01% in assay [7]; 13.6% in assay [8]; -5.9% in assay [9].
Turning to `Cc1ccc(C(=O)N(C)Cc2cscn2)c(=O)[nH]1`, the Percent Effect in [1] was -6.94%; in assay [2] it was 15.8%; in [3] it was -3.33%; in assay [4] it was 3.04%; with Trypanosoma cruzi, 2.24%; in assay [5] it was 1.18%. In addition, the Percent Effect was 4.31% in assay [6]; 1.38% in the assay listed under Homo sapiens; 4.25% in assay [7]; 2.6% in [8]; -6.33% in assay [9].
Regarding `c1cnnc(N2CCCC2CNc2ncnc3ccccc23)c1` (stereo unspecified), the Percent Effect in [1] is -3.22%; in assay [2] it was -3.8%; in assay [3], 9.15%; in assay [4] it was -3.44%; in the assay with Trypanosoma cruzi, -4.41%; in assay [5] it was 4.09%. Further, the Percent Effect in assay [6] was 9.61%; in the assay listed under Homo sapiens it was 36%; in assay [7], 25%; in assay [8] it was 27.9%; in assay [9] it was -16.5%.
In the case of `Cc1nc(CNCc2c(C)nn(C)c2N2CCOCC2)cs1`, the Percent Effect in assay [1] is -2.88%; in [2], 7.89%; in assay [3] it was -0.222%; in assay [4] it was 9.92%; with Trypanosoma cruzi it was 3.95%; in [5], 2.68%. The Percent Effect was 5.68% in [6]; -6.91% in the assay listed under Homo sapiens; 4.41% in assay [7]; -4.88% in assay [8]; -3.53% in assay [9].
Take `CN1CC(=O)N(c2ccccc2)CC12CCN(Cc1nccs1)C2` (stereo unspecified): the Percent Effect in [1] was 3.96%; in assay [2], 5.33%; in assay [3] it was 4.18%; in assay [4], -3.23%; in the assay on Trypanosoma cruzi, -6.95%; in assay [5], -56.1%. For the same molecule, the Percent Effect was 13% in [6]; -0.957% in the assay listed under Homo sapiens; 4.17% in assay [7]; 22.5% in assay [8]; -4.64% in [9].
Take `CC(=O)c1cccc(NC(=O)Cn2cc(I)cn2)c1`: the Percent Effect was -6.3% in assay [1]; -2.63% in [2]; 12% in assay [3]; 2.47% in assay [4]; -2.43% with Trypanosoma cruzi; 11.8% in assay [5]. Besides, the Percent Effect in assay [6] is 9.3%; in the assay filed under Homo sapiens, -2.61%; in assay [7] it was -2.13%; in assay [8], 2.6%; in assay [9], 63%.
As for `CCCS(=O)(=O)N1CCO[C@H]2[C@H](OCc3ccccn3)CC[C@@H]21`, the Percent Effect is -9.04% in [1]; 8.11% in assay [2]; -5.79% in assay [3]; -1.28% in assay [4]; -0.977% with Trypanosoma cruzi; 5% in [5]. Further, the Percent Effect in assay [6] was 10.1%; in the assay listed under Homo sapiens it was 5.42%; in assay [7], 10.9%; in [8], 15.8%; in assay [9], -2.32%.
Regarding `Cc1nn(C)c(N2CCOCC2)c1CNCc1nccs1`, the Percent Effect is -3.96% in assay [1]; 7.89% in assay [2]; -1.27% in assay [3]; 5.34% in assay [4]; 9.4% in the assay on Trypanosoma cruzi; 4.21% in assay [5]. The Percent Effect in assay [6] was 9.86%; in the assay filed under Homo sapiens it was 3.23%; in [7] it was 3.43%; in assay [8], 17.1%; in [9] it was -6.95%.
